# PubChem BioAssay (NCI)
# About 79,000 compounds went through this panel and 15% of them were active in at least one assay; those are over-represented in the sample as a whole. Values without a mark were called inactive. Activity calls are given as the source filed them. Cut-off read from the data, not from the text of the source: active = growth inhibition above about 70%; inactive = the rest.
# Legend:
# [1] = NCI Yeast Anticancer Drug Screen. Data for the rad50 strain (AID 155);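 note: 0% = growth of vehicle-only cultures of the same strain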; conditions: S. cerevisiae rad50 strain growth inhibition, hits give high values
# How it was run: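 Yeast carrying a defined DNA repair defect were exposed to test compounds, and growth was compared with vehicle-treated controls to give percent inhibition.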
# [2] = NCI Yeast Anticancer Drug Screen. Data for the mec2-1 strain (AID 157); conditions: S. cerevisiae mec2-1 strain, hits give high values
# How it was run: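 Test agents were screened against the mec2-1 yeast strain, with defined DNA repair or cell cycle alteration. Growth was scored as inhibition against vehicle-only controls.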
# [3] = NCI Yeast Anticancer Drug Screen. Data for the sgs1 mgt1 strain (AID 161);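 note: 0% = growth of cultures given vehicle only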; conditions: S. cerevisiae sgs1 mgt1 strain, hits give high values
# How it was run: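 Inhibition of yeast growth, normalised to vehicle-treated controls, is reported for a strain bearing genetic alterations in DNA damage repair.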
# [4] = NCI Yeast Anticancer Drug Screen. Data for the cln2 rad14 strain (AID 165);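 note: 0% = growth equal to vehicle treated cultures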; conditions: S. cerevisiae cln2 rad14 strain, hits give high values
# How it was run: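 Growth of compound-exposed yeast (cln2 rad14 genotype) measured and expressed as inhibition relative to vehicle.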
# [5] = NCI Yeast Anticancer Drug Screen. Data for the bub3 strain (AID 167); conditions: S. cerevisiae bub3 mutant strain, hits give high values
# How it was run: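 Compounds were applied to a genetically altered yeast strain carrying a cell-cycle control defect. Growth inhibition was scored against vehicle-treated controls.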
# [6] = NCI Yeast Anticancer Drug Screen. Data for the mlh1 rad18 strain (AID 175); conditions: S. cerevisiae mlh1 rad18 strain growth inhibition, hits give high values
# How it was run: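 In this whole-cell yeast screen, a strain with altered DNA damage repair is challenged with compound, and its growth is measured against matched vehicle-treated controls.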
# [7] = at 5.0 µM (retest, dose inferred, filed as 0.5)
# [8] = at 50.0 µM (retest, dose inferred, filed as 5.0)
Compound,"growth inhibition [1, 7]","growth inhibition [1, 8]",growth inhibition ([1]; at 50.0 µM),"growth inhibition [2, 7]","growth inhibition [2, 8]",growth inhibition ([2]; at 50.0 µM),"growth inhibition [3, 7]","growth inhibition [3, 8]",growth inhibition ([3]; at 50.0 µM),"growth inhibition [4, 7]","growth inhibition [4, 8]",growth inhibition ([4]; at 50.0 µM),"growth inhibition [5, 7]","growth inhibition [5, 8]",growth inhibition ([5]; at 50.0 µM),"growth inhibition [6, 7]","growth inhibition [6, 8]",growth inhibition ([6]; at 50.0 µM)
COC(=O)C(CC(C)=O)CS(=O)(=O)CC(=O)C(=O)Nc1cccc([N+](=O)[O-])c1 (configuration not stated),4%,98% (active),99.5% (active),3%,99% (active),99.5% (active),7%,99% (active),99.2% (active),3%,98% (active),98.2% (active),5%,98% (active),99.2% (active),-2%,98% (active),99.2% (active)
O=C(CC1(O)C(=O)Nc2ccccc21)c1ccc(Cl)c(Cl)c1 (configuration not stated),-5%,26%,84% (active),-4%,29%,39%,1%,41%,73.4% (active),-5%,-12%,72% (active),-4%,31%,77.2% (active),-4%,31%,88.3% (active)
Cc1cccc2c1Oc1cc(Cl)ccc1C2NC(=O)CCN1CCCCC1 (configuration not stated),-22%,24%,85.2% (active),-12%,3%,25.9%,-6%,21%,86.3% (active),27%,26%,65.7%,16%,20%,-14.7%,14%,57%,69.1%
CN(C)CCNC(=O)Cc1cc(O)c2c(c1O)C(=O)c1ccccc1C2=O,6%,42%,75.3% (active),6%,16%,23%,4%,28%,81.3% (active),-7%,12%,54.7%,0%,16%,16%,4%,10%,82.1% (active)
